Measurements taken from PubChem BioAssay.
Records with an inconclusive call do not appear. Activity calls are given as the source filed them.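 The calls were made as follows, unless noted: active = normalized viability below 100% at a tested concentration; inactive = the rest.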

What was measured:
[1] = viability loss in pontine glioma line – cell-based, SU-DIPG-XVII, MIPE5.0, CellTiter-Glo, qHTS, dose response (AID 1347060; cut-off not given, nearly all actives have AC50 up to about 26 µM;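 as to AC50: cells exposed to compound for 48 hours before viability readout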); conditions: CellTiter-Glo ATP luminescence
[2] = viability loss in pontine glioma line – cell-based, SU-DIPG-XIII, MIPE4.0, CellTiter-Glo, qHTS, dose response (AID 1347061; cut-off not given, nearly all actives have AC50 up to about 37 µM;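 also: cells exposed to compound for 48 hours before readout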); conditions: CellTiter-Glo ATP luminescence
[3] = viability loss in pontine glioma line – cell-based, JHH-DIPG-1, MIPE4.0, CellTiter-Glo, qHTS, dose response (AID 1347062; cut-off not given, nearly all actives have AC50 up to about 27 µM;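 as to AC50: cells exposed to compound for two days before readout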); conditions: JHH-DIPG-1 viability, CellTiter-Glo ATP luminescence
[4] = viability loss in pontine glioma line – cell-based, SU-DIPG-XIII, MIPE5.0, CellTiter-Glo, qHTS, dose response (AID 1347064; cut-off not given, nearly all actives have AC50 up to about 23 µM;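 as to AC50: cells exposed to compound for 48 hours before the viability read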); conditions: CellTiter-Glo ATP luminescence
[5] = viability loss in pontine glioma line – cell-based, SU-DIPG-XXV, MIPE5.0, CellTiter-Glo, qHTS, dose response (AID 1347065; cut-off not given, nearly all actives have AC50 up to about 26 µM;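 also: cells exposed to compound for 48 hours before ATP readout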); conditions: CellTiter-Glo ATP luminescence
[6] = growth inhibition of DIPG cells – cell-based, MIPE4.0 library, CellTiter-Glo luminescence, qHTS (AID 1347066; cut-off not given, nearly all actives have AC50 up to about 30 µM;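 also: cells exposed to compound for 48 hours before readout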); conditions: SU-DIPG-VI viability, CellTiter-Glo ATP luminescence
[7] = JHH-DIPG-1 glioma cell viability, MIPE5.0 library, CellTiter-Glo luminescence, qHTS (AID 1347067; cut-off not given, nearly all actives have AC50 up to about 26 µM;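 also: cells exposed to compound for 48 hours before readout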); conditions: JHH-DIPG-1 glioma viability, CellTiter-Glo ATP luminescence
[8] = growth inhibition of DIPG cells – cell-based, MIPE5.0 library, qHTS (AID 1347068; cut-off not given, nearly all actives have IC50 up to about 30 µM;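 as to IC50: cells exposed to compound for 48 hours before viability readout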); conditions: SU-DIPG-XXV viability
[9] = viability loss in pontine glioma line – cell-based, SU-DIPG-IV, MIPE4.0, CellTiter-Glo, qHTS, dose response (AID 1347063; cut-off not given, nearly all actives have AC50 up to about 30 µM;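 also: compound exposure lasted 48 hours before the viability readout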); conditions: CellTiter-Glo ATP luminescence
[10] = viability loss with induced miR-34 in A549 – imaging, A549 dox-inducible miR-34, nuclei and caspase counts, primary screen (AID 1347080;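 active = compounds whose cell count with miR-34 switched on is under 0.7 times the count with it off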); conditions: A549 miR-34 inducible, Hoechst nuclei count, 48 h
[11] = compounds altering HSF1 focus formation in cells – imaging, Selleck Cancer Library (AID 1347162; in the data active = plate-normalised HSF1 focus index below about 0.46); conditions: human cells, HSF1 nuclear foci imaging, at 10 µM; SSMD: measured here: HSF1 foci SSMD mean; cell count: measured here: cell number; plate-normalised HSF1 focus index: stronger effect = lower value
[12] = MELAS cybrid and Rieske KO viability enhancers – cell-based, MELAS cybrids, Rieske KO mouse fibroblasts, CellTiter-Glo, primary screen (AID 1508586;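 active = mean z-score across replicates of 1.96 or higher in either the MELAS or the Rieske mutant cell line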;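 also: z relative to plate mean and SD of compound and empty wells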); conditions: low glucose
[13] = drug combination growth inhibition, ovarian cancer – cell-based, oncology-focused library, rucaparib conditional, profiling panel (AID 1508598); conditions: patient-derived ovarian cancer cells, CellTiter-Glo viability, 144 h, stronger effect = lower value

O=C(NC[C@H](O)CO)c1ccncc1Nc1ccc(I)cc1F
inactive: outcome [6] | outcome [8]
active: AC50 [1] 0.742 µM | AC50 [2] 1.32 µM | AC50 [3] 1.48 µM | AC50 [4] 0.417 µM | AC50 [5] 0.59 µM | AC50 [7] 0.332 µM

CN(CC(=O)N(Cc1ccc(C2CCCCC2)cc1)c1ccc(C(=O)O)c(O)c1)S(=O)(=O)c1c(F)c(F)c(F)c(F)c1F
active: AC50 [1] 8.33 µM | AC50 [2] 11.8 µM | AC50 [3] 16.6 µM | AC50 [4] 6.61 µM | AC50 [5] 9.34 µM | AC50 [6] 3.32 µM | AC50 [7] 3.72 µM | IC50 [8] 8.33 µM

NC(=O)c1cccc2cn(-c3ccc([C@@H]4CCCNC4)cc3)nc12
active: AC50 [1] 8.33 µM
inactive: outcome [2] | outcome [3] | outcome [9] | outcome [6] | outcome [7]

O=C(O)c1ccc(O)c2ncc(N3CCOCC3)cc12
inactive: outcome [1] | outcome [3] | outcome [8]
active: AC50 [2] 26.4 µM | AC50 [9] 23.5 µM | AC50 [6] 26.4 µM | AC50 [7] 23.5 µM

OCCn1cc(-c2cnc3nnn(Cc4ccc5ncccc5c4)c3n2)cn1
7870: cell count ([10]; measured here: total cells with miR-34 induction, stronger effect = lower value)
active: viability ([13]; at 0.000305 µM, OCI-P5x cells, with rucaparib 20 µM, 100% = cells with rucaparib alone) 99.5% | viability ([13]; at 0.0195 µM, OCI-P5x cells, without rucaparib) 99.8% | viability ([13]; at 1.25 µM, OCI-P5x cells, without rucaparib) 99.8% | viability ([13]; at 5 µM, OCI-P5x cells, with rucaparib 20 µM, 100% = cells with rucaparib alone) 97.4% | viability ([13]; at 5 µM, OCI-P5x cells, without rucaparib) 94.2%
0.57: z-score ([12]; Rieske KO mouse fibroblast survival, CellTiter-Glo 72 h)
1.2: fold change ([10]; measured here: relative caspase fold change +Dox/-Dox)
2.68: SSMD [11]
7630: cell count [11]
8280: cell count ([10]; measured here: total cells without miR-34 induction)
inactive: outcome [1] | outcome [2] | outcome [3] | outcome [4] | outcome [5] | outcome [7] | outcome [8] | fold change ([10]; stronger effect = lower value, cell number ratio, induced over uninduced) 0.95 | plate-normalised HSF1 focus index [11] 1.17 | z-score ([12]; MELAS cybrid survival, CellTiter-Glo 48 h, stronger effect = higher value) -0.449 | viability ([13]; at 0.000305 µM, OCI-C5x cells, with rucaparib 10 µM, 100% = cells with rucaparib alone) 111% | viability ([13]; at 0.000305 µM, OCI-C5x cells, without rucaparib) 109% | viability ([13]; at 0.000305 µM, OCI-P5x cells, without rucaparib) 102% | viability ([13]; at 0.00122 µM, OCI-C5x cells, with rucaparib 10 µM, 100% = cells with rucaparib alone) 118% | viability ([13]; at 0.00122 µM, OCI-C5x cells, without rucaparib) 110% | viability ([13]; at 0.00122 µM, OCI-P5x cells, with rucaparib 20 µM, 100% = cells with rucaparib alone) 106% | viability ([13]; at 0.00122 µM, OCI-P5x cells, without rucaparib) 105% | viability ([13]; at 0.00488 µM, OCI-C5x cells, with rucaparib 10 µM, 100% = cells with rucaparib alone) 119% | viability ([13]; at 0.00488 µM, OCI-C5x cells, without rucaparib) 113% | viability ([13]; at 0.00488 µM, OCI-P5x cells, with rucaparib 20 µM, 100% = cells with rucaparib alone) 102% | viability ([13]; at 0.00488 µM, OCI-P5x cells, without rucaparib) 102% | viability ([13]; at 0.0195 µM, OCI-C5x cells, with rucaparib 10 µM, 100% = cells with rucaparib alone) 118% | viability ([13]; at 0.0195 µM, OCI-C5x cells, without rucaparib) 112% | viability ([13]; at 0.0195 µM, OCI-P5x cells, with rucaparib 20 µM, 100% = cells with rucaparib alone) 102% | viability ([13]; at 0.0781 µM, OCI-C5x cells, with rucaparib 10 µM, 100% = cells with rucaparib alone) 124% | viability ([13]; at 0.0781 µM, OCI-C5x cells, without rucaparib) 117% | viability ([13]; at 0.0781 µM, OCI-P5x cells, with rucaparib 20 µM, 100% = cells with rucaparib alone) 102% | viability ([13]; at 0.0781 µM, OCI-P5x cells, without rucaparib) 101% | viability ([13]; at 0.313 µM, OCI-C5x cells, with rucaparib 10 µM, 100% = cells with rucaparib alone) 126% | viability ([13]; at 0.313 µM, OCI-C5x cells, without rucaparib) 118% | viability ([13]; at 0.313 µM, OCI-P5x cells, with rucaparib 20 µM, 100% = cells with rucaparib alone) 102% | viability ([13]; at 0.313 µM, OCI-P5x cells, without rucaparib) 106% | viability ([13]; at 1.25 µM, OCI-C5x cells, with rucaparib 10 µM, 100% = cells with rucaparib alone) 124% | viability ([13]; at 1.25 µM, OCI-C5x cells, without rucaparib) 113% | viability ([13]; at 1.25 µM, OCI-P5x cells, with rucaparib 20 µM, 100% = cells with rucaparib alone) 101% | viability ([13]; at 5 µM, OCI-C5x cells, with rucaparib 10 µM, 100% = cells with rucaparib alone) 148% | viability ([13]; at 5 µM, OCI-C5x cells, without rucaparib) 123%

C[N+](C)([O-])CCNc1ccc(NCC[N+](C)(C)[O-])c2c1C(=O)c1c(O)ccc(O)c1C2=O
active: AC50 [1] 9.34 µM | IC50 [8] 0.00132 µM
inactive: outcome [2] | outcome [3] | outcome [9] | outcome [6]
